# Yp Topo-I inh: inhibitors of Yersinia pestis topoisomerase I; Y. pestis Topo-I cleavage product accumulation, plate reader; activity, % at 10 µM; 360,000 tested, 0.064% active; AID 504884; in the data active means activity above about 50%, passing the limit was not always enough; inconclusive means no clear call, values can overlap the other calls
# Rv3671c protease: Rv3671c (M. tuberculosis) protease inhibition; P9WHR9; inhibition, % at 5.96 µM; 320,000 tested, 0.048% active; in the data active means inhibition above about 38%;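 further: extracellular domain of Rv3671c used as enzyme; 0% = enzyme with DMSO and 100% = no enzyme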
# UGM FP inh: blocks M. tuberculosis UGM enzyme | P9WIQ1 | purified UGM, fluorescence polarization probe displacement | inhibition, % at 10 µM | 320,000 tested, 0.06% active | AID 504406; in the data active means inhibition above about 10%, passing the limit was not always enough; inconclusive means no clear call, values can overlap the other calls
# BioA inh: blocks M. tuberculosis BioA enzyme activity; purified M. tuberculosis BioA enzyme, plate reader; 360,000 tested, 0.096% active; inhibition, % at 9.99 µM; in the data active means inhibition above about 40%; inconclusive means no clear call, values can overlap the other calls
# FadD28 binding: M. tuberculosis FadD28 bisubstrate binding inhibition; FadD28 bisubstrate probe binding, fluorescence polarization; inhibition, % at 12.5 µM; 360,000 tested, 0.22% active; AID 588549; in the data active means inhibition above about 8.5%, passing the limit was not always enough; inconclusive means no clear call, values can overlap the other calls
# RecA intein inh: blocks M. tuberculosis RecA intein splicing | cell-free RecA intein splicing, fluorescence | inhibition, % (no concentration beside the values) | 290,000 tested, 0.75% active | AID 2221; in the data active means inhibition above about 30%; inconclusive means no clear call, values can overlap the other calls;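 further: 0% = vehicle wells and 100% = reference inhibitor control wells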
# Target sequence (P9WHJ3 whole entry, looked up): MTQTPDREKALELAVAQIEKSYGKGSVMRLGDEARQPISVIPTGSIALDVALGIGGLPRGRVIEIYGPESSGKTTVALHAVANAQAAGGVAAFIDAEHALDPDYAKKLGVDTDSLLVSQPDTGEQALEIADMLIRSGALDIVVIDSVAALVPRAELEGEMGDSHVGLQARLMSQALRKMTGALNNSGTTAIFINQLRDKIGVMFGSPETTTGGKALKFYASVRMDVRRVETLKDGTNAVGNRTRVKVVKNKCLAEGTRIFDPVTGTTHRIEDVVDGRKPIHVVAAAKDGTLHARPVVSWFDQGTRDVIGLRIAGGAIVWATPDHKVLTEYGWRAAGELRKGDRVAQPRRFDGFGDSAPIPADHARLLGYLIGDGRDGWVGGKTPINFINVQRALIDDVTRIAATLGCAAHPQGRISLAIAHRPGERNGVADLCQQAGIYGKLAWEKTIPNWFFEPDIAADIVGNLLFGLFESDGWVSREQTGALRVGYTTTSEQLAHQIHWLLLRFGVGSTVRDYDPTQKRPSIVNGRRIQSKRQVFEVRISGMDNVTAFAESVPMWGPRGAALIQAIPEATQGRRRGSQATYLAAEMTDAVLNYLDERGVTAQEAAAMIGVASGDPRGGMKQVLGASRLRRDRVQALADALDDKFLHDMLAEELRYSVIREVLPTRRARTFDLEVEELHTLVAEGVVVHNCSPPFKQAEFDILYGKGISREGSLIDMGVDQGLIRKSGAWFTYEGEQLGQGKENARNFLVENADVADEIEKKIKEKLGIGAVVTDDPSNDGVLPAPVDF
# GFP chromo cs: counter-screen GFP chromophore formation inhibition; 2,100 tested, 83% active; AID 434968; EC50, µM; shares compounds with RecA intein inh; cell-free GFP chromophore formation, fluorescence; call rule not given here
# * marks the source's active call; other numbers are inactive results; ? = inconclusive; . = no result shown. The list is not random: actives were taken first. Their share in the collection is about 0.82%.
SMILES,Yp Topo-I inh,Rv3671c protease,UGM FP inh,BioA inh,FadD28 binding,RecA intein inh,GFP chromo cs
C[C@H]1CN([C@@H](C)CO)S(=O)(=O)c2ccc(C#CCN(C)C)cc2O[C@@H]1CN(C)C(=O)C1CCC1,.,.,.,2,.,.,.
CC(=O)c1cccc2c(O)c(C3=Nc4ccccc4C3=O)[nH]c12,-15,-4,-1,-1,2,41*,4.6*
CCC(CC)C1C(C#N)=C(N)Oc2n[nH]c(-c3ccccc3)c21 (centres undefined),-6,-117,2,0,0,4,.
CC(C)CC#Cc1ccc2c(c1)O[C@H](CN(C)Cc1cncnc1)[C@@H](C)CN([C@@H](C)CO)S2(=O)=O,.,.,.,5,.,.,.
O=C(NC1=C(Nc2ccc(Cl)cc2)C(=O)c2ccccc2C1=O)c1ccccc1,-7,-21,-2,.,-3,49*,25*
COC(=O)c1ccccc1S(=O)(=O)N1CCC(C(=O)NC2CCCCC2)CC1,-10,-5,2,-1,-2,.,.
C[C@@H]1CN([C@H](C)CO)C(=O)c2cc(NC(=O)Cc3ccccc3)ccc2O[C@@H]1CN(C)C(=O)Nc1cccc2ccccc12,.,.,.,-2,.,.,.
CC(=O)N(C)C[C@@H]1Oc2cc(Br)ccc2S(=O)(=O)N([C@H](C)CO)C[C@H]1C,.,.,.,0,.,.,.
Clc1cccc(CSc2nnc(-c3sccc3-n3cccc3)o2)c1,58*,-14,.,-1,-1,5,.
CCCC#Cc1cnc2c(c1)C(=O)N([C@@H](C)CO)C[C@H](C)[C@H](CN(C)C(=O)C1CCOCC1)O2,.,.,.,-4,.,.,.
O=C(c1ccc(Cl)cc1)c1c[nH]c(C(=O)C(Cl)(Cl)Cl)c1,-7,-4,1,0,-5,80*,3.9*
C[C@H]1CN([C@@H](C)CO)C(=O)c2cccc(NS(=O)(=O)c3cn(C)cn3)c2O[C@H]1CN(C)Cc1ccc(C(F)(F)F)cc1,.,.,.,0,.,.,.
O=C(Nc1ccc(OC(F)F)c(Cl)c1)Nc1ccc2c(c1)OCO2,2,-1,0,.,-3,0,.
Cc1[nH]c2ccccc2c1C(C#N)(C#N)C1C(=O)c2ccccc2C1=O,-23,-70,-3,-1,18*,42*,34*
CCc1ccc(NC(=O)C(=O)N/N=C(\C)CC(=O)Nc2ccccn2)cc1,-1,-4,-1,-5,-4,36*,>38
COC(=O)c1c(NC(=O)/C=C/C(=O)O)sc(C)c1-c1ccc(C)c(C)c1,2,-18,0,.,-5,63*,38*
O=C(/C=C/c1ccccc1)C1C(=O)c2ccccc2C1=O,-6,-31,4,.,0,7,.
Cc1ccc2c(c1)-c1c(ssc1=S)C(C)(C)N2C(=O)CSc1nncn1C,7,-5,-1,2,-2,47*,13*
Cc1cccc(N(Cc2cc(=O)[nH]c3ccccc23)C(=O)CCl)c1,-6,-2,-1,.,-2,41*,8*
Oc1cc(O)c2c(c1)O[C@H](c1ccc(O)c(O)c1)[C@H](O)C2,7,0,2,-1,-1,36*,>38
Clc1ncnc2scc(C3COc4ccccc4O3)c12 (centres undefined),-1,-12,-1,0,-45,67*,20*
Cc1ccc(C(=O)NC(=S)NNS(=O)(=O)c2ccc(C)cc2)cc1,-8,-3,4,3,-3,41*,>38
O=C1C(Cl)=C(Nc2ccc3cn[nH]c3c2)C(=O)c2ccccc21,-5,-27,4,-1,0,90*,1.5*
CN(C)/C=C/C(=O)c1ccc2noc(-c3ccc(F)cc3)c2c1,-6,-9,2,-2,-4,31*,>38
O=c1[nH]c(Sc2ccc([N+](=O)[O-])cc2[N+](=O)[O-])nc2ccccc12,-4,-7,1,8,-1,34*,31*
SMILES,Yp Topo-I inh,Rv3671c protease,UGM FP inh,BioA inh,FadD28 binding,RecA intein inh,GFP chromo cs
Cc1ccccc1Nc1cc2ccccc2c(=O)[nH]1,-3,-126,1,.,1,71*,?
CC(=O)N(C)C[C@@H]1Oc2cc(-c3ccccc3F)ccc2S(=O)(=O)N([C@@H](C)CO)C[C@@H]1C,.,.,.,-1,.,.,.
Cc1ccc(S(=O)(=O)Oc2ccc(C(c3c(C)[nH][nH]c3=O)c3c(C)[nH][nH]c3=O)cc2)cc1,-1,-7,-1,1,-3,97*,>38
CC(C)CCSc1cc(NCCO)c([N+](=O)[O-])c2nonc12,21,6,-2,0,-3,9,.
Nc1ccc(-c2ccc(N)cc2)cc1,-10,.,.,-2,2,.,.
COc1ccc(NC(=O)Nc2ccc3c(c2)CC(=O)N([C@@H](C)CO)C[C@H](C)[C@H](CN(C)Cc2ccccc2)O3)cc1,.,.,.,-1,.,.,.
C[C@@H]1CN([C@@H](C)CO)C(=O)Cc2cc(NC(=O)c3ccncc3)ccc2O[C@@H]1CN(C)S(=O)(=O)c1ccc(Cl)cc1,.,.,.,-4,.,.,.
CCOC(=O)c1ccc(NC(=O)O[C@H]2[C@H](OC(=O)Nc3ccccc3)[C@@H](OC(=O)Nc3ccccc3)[C@@H](OC)O[C@@H]2CO)cc1,.,.,.,1,.,.,.
O=c1[nH]c(Nc2ccccn2)cc2ccccc12,-8,-37,-1,0,-2,72*,>38
CCOC(=O)/C=c1\s/c(=C(\C#N)C(=O)NC)n(-c2ccccc2)c1=O,-8,-14,7,0,-1,-1,.
CC1=NN(c2ccccc2)C(=O)C1/C=C1\C(=O)NC(=O)N(c2ccc(C)c(C)c2)C1=O (centres undefined),1,-20,3,0,-2,41*,16*
Cc1ccc(S(=O)(=O)/N=C2\C=C(Nc3cccc(C(=O)O)c3)C(=O)c3ccccc32)c(C)c1,-11,-179,1,5,5,82*,>38
CC1=C(C)/C(=N/OC(=O)c2cccc([N+](=O)[O-])c2)C=CC1=O,1,-13,0,.,0,47*,>38
C[C@@H]1CN([C@@H](C)CO)C(=O)Cc2cc(NC(=O)Cc3cn(C)c4ccccc34)ccc2O[C@H]1CN(C)C(=O)Nc1ccccc1,.,.,.,1,.,.,.
COc1cc(OC)cc(C(=O)N2CCN(C(=O)c3ccc(OC)c(OC)c3)CC2)c1,-2,1,1,-21,-2,-3,.
CC(C)Nc1ccc(Nc2ccccc2)cc1,-16,-20,0,1,-2,36*,>38
COCc1[nH]nc2c1C1(CCSCC1)C(C#N)=C(N)O2,5,-14,0,0,1,74*,20*
O=S(=O)(Nc1c(O)ccc2ccccc12)c1cccc2ccccc12,-1,-19,-1,1,-1,84*,4.3*
O=C(C1CC1)N1CC[C@H]2[C@H](CO)Nc3ccc(Br)cc3[C@H]21,.,.,.,30,.,.,.

# High-throughput results as filed in PubChem.
